The text below walks through data of ChEMBL document CHEMBL2218924, “A broad activity screen in support of a chemogenomic map for kinase signalling research and drug discovery” (Biochem J, 2013).

The target of assay [1] is ALK tyrosine kinase receptor (Homo sapiens) (UniProt Q9UM73). Conditions: at 10 µM.
Assay [2] addresses T1, Activin receptor type-1B (Homo sapiens) (UniProt P36896).
T1 sequence (whole entry): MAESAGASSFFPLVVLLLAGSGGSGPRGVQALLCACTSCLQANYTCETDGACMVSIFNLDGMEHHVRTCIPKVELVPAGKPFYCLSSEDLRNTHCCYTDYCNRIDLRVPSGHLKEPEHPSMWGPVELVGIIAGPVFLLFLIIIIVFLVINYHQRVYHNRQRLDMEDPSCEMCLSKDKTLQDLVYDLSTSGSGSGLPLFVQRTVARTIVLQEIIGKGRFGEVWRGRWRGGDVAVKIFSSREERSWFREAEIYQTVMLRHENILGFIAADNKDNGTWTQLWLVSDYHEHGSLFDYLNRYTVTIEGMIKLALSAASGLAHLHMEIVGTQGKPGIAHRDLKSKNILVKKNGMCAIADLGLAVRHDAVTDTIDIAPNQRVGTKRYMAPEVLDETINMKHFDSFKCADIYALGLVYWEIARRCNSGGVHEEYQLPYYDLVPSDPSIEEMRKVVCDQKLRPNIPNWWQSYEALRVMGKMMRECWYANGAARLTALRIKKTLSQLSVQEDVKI
The following applies: at 1 µM.

In assay [3] the target is T1, Activin receptor type-1B (Homo sapiens). Conditions: at 10 µM.
Assay [4] addresses T2, AMP-activated protein kinase (AMPK) alpha-1/beta-1/gamma-1 (Homo sapiens) (UniProt P54619+Q9Y478+Q13131). The following applies: at 1 µM.
Assay [5] addresses T2, AMP-activated protein kinase (AMPK) alpha-1/beta-1/gamma-1 (Homo sapiens). Conditions: at 10 µM.
The target in assay [6] is T3, AMP-activated protein kinase, AMPK (Homo sapiens) (UniProt P54646+O43741+P54619+Q9UGJ0+Q9Y478+Q13131+Q9UGI9). Conditions: at 1 µM.
In assay [7] the target is T3, AMP-activated protein kinase, AMPK (Homo sapiens). Conditions: at 10 µM.
Assay [8] addresses T4, NUAK family SNF1-like kinase 1 (Homo sapiens) (UniProt O60285).
T4 sequence (whole entry): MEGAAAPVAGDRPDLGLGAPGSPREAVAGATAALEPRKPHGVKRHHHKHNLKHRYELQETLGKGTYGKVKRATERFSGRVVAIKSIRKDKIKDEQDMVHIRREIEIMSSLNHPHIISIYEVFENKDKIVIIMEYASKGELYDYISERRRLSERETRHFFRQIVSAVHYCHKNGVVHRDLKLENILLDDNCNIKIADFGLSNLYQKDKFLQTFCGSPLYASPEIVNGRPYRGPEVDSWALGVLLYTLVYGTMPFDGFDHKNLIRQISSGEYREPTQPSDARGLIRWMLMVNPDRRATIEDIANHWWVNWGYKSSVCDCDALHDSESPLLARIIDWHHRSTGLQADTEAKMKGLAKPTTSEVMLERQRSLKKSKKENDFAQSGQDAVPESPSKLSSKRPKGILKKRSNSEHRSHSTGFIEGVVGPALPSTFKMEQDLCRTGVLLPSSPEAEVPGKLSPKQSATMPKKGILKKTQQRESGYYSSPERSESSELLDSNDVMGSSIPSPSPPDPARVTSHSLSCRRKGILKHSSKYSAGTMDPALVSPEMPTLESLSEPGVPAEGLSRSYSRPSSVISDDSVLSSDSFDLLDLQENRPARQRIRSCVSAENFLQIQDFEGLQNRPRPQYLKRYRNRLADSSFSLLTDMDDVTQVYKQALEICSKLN
The following applies: at 1 µM.

Assay [9] has as its target T4, NUAK family SNF1-like kinase 1 (Homo sapiens). Conditions: at 10 µM.
Assay [10] concerns the target T5, Mitogen-activated protein kinase kinase kinase 5 (Homo sapiens) (UniProt Q99683).
T5 sequence (whole entry): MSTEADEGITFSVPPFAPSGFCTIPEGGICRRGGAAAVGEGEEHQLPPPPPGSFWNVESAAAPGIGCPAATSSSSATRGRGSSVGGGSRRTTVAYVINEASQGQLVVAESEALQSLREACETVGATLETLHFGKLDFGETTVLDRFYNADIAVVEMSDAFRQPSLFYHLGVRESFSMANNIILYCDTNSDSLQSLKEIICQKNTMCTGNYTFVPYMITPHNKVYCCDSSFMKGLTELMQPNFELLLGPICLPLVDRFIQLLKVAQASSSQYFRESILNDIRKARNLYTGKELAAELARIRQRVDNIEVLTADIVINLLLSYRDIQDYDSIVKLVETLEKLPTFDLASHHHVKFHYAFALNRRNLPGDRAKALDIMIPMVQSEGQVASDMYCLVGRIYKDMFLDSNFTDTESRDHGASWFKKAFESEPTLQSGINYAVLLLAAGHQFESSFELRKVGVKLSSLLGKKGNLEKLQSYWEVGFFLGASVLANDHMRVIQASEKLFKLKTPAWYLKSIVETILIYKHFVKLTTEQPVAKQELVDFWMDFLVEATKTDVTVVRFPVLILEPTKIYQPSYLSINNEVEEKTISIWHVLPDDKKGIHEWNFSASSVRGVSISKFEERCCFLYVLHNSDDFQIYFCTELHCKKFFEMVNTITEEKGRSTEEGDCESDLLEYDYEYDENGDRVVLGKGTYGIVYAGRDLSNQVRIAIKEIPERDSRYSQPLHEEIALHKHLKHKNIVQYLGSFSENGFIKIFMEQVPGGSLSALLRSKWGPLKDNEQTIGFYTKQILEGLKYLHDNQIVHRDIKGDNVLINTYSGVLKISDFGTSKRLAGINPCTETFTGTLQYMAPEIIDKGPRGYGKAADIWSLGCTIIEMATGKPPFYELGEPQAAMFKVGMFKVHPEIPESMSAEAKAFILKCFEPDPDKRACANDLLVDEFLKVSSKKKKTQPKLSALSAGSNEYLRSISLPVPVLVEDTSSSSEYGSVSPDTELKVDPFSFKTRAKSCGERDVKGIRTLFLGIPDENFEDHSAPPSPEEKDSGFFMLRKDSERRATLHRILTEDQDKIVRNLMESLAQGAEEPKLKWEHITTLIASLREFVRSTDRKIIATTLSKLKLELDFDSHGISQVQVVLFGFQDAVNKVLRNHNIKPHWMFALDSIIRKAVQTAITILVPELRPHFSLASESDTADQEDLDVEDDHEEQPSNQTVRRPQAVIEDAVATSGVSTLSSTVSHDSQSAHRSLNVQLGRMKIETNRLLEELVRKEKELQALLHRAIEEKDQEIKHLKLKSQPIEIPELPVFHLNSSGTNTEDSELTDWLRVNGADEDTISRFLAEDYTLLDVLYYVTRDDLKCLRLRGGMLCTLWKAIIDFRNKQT
Conditions: at 1 µM.

The target in assay [11] is Platelet-derived growth factor receptor alpha (Homo sapiens) (UniProt P16234). The following applies: at 1 µM.
Platelet-derived growth factor receptor alpha (Homo sapiens), sequence (P16234 whole entry): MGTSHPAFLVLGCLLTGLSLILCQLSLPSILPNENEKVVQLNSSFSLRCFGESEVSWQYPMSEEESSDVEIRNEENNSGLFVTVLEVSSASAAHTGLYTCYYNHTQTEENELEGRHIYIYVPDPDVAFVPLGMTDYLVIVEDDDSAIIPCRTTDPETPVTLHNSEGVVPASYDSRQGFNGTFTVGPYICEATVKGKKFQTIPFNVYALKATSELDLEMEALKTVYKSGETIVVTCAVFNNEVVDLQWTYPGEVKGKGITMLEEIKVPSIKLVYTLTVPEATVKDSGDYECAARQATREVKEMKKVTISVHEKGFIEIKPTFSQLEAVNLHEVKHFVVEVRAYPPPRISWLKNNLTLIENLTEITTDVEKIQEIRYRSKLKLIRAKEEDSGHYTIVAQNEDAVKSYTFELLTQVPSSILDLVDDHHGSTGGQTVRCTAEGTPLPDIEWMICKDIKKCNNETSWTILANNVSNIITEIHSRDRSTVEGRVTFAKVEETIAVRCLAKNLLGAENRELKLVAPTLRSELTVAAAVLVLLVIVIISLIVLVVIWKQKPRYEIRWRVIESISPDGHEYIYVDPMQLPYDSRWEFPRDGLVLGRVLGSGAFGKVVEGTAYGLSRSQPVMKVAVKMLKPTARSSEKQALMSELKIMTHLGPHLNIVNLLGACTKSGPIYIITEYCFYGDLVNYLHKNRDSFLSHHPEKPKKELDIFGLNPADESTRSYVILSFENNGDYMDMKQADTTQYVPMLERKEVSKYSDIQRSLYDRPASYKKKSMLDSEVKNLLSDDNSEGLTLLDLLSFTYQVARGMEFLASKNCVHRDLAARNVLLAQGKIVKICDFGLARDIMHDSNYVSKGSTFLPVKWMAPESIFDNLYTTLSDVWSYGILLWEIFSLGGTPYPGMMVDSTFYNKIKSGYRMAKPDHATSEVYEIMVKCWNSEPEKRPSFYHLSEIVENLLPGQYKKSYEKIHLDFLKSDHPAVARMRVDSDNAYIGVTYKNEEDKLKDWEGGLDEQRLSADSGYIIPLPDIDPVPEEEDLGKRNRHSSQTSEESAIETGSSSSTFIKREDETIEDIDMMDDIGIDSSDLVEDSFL
For assay [12] the target is unchanged. The following applies: at 10 µM.
In assay [13] the target is Platelet-derived growth factor receptor beta (Homo sapiens) (UniProt P09619). The following applies: at 1 µM.
Assay [14] has the same target. Conditions: at 10 µM.
Assay [15] has as its target T6, 3-phosphoinositide-dependent protein kinase 1 (Homo sapiens) (UniProt O15530).
T6 sequence (whole entry): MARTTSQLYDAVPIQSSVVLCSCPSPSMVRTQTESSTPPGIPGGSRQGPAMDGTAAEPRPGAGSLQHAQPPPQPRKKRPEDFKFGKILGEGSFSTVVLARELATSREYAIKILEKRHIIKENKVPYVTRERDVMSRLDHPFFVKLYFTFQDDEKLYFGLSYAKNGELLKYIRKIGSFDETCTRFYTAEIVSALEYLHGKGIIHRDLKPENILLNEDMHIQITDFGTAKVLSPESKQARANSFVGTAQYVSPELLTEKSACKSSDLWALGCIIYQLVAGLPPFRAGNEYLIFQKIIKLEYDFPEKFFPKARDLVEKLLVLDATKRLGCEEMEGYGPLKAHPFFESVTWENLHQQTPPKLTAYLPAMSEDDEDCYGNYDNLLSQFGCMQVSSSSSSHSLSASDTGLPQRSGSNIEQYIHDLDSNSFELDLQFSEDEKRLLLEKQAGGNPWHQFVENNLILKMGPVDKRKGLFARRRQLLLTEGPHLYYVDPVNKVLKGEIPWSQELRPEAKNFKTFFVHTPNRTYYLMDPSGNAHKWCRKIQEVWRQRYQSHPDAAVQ
The following applies: at 1 µM.

The target in assay [16] is T6, 3-phosphoinositide-dependent protein kinase 1 (Homo sapiens). Conditions: at 10 µM.
Assay [17] has as its target cAMP-dependent protein kinase catalytic subunit alpha (Homo sapiens) (UniProt P17612). The following applies: at 1 µM.
The target is the same in assay [18]. The following applies: at 10 µM.
For assay [19], the target named is RAC-gamma serine/threonine-protein kinase (Homo sapiens) (UniProt Q9Y243). The following applies: at 1 µM.
RAC-gamma serine/threonine-protein kinase (Homo sapiens), sequence (Q9Y243 whole entry): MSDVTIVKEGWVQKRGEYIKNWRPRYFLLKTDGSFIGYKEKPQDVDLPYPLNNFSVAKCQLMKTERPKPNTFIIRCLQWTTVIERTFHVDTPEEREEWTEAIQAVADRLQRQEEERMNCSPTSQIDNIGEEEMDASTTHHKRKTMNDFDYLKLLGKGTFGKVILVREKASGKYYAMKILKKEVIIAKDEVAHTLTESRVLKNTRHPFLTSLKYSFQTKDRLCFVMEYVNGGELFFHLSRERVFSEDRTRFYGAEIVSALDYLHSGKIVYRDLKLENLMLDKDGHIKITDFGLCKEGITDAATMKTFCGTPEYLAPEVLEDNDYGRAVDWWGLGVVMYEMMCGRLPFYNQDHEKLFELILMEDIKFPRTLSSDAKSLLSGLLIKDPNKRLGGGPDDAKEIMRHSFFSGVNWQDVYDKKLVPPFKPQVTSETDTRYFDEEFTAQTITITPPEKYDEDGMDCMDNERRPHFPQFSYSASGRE
For assay [20] the target is unchanged. Conditions: at 10 µM.

T2 sequence (P54619 whole entry): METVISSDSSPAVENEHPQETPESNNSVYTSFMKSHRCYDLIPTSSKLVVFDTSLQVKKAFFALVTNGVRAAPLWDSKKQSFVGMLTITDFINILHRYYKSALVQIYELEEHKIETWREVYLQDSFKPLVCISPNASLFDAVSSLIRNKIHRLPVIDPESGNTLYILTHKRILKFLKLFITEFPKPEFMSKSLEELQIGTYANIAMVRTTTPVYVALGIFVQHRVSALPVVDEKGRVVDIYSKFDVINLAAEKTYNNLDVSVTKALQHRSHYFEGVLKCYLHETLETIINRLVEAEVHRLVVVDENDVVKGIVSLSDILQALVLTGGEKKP
T2 sequence (Q13131 whole entry partner): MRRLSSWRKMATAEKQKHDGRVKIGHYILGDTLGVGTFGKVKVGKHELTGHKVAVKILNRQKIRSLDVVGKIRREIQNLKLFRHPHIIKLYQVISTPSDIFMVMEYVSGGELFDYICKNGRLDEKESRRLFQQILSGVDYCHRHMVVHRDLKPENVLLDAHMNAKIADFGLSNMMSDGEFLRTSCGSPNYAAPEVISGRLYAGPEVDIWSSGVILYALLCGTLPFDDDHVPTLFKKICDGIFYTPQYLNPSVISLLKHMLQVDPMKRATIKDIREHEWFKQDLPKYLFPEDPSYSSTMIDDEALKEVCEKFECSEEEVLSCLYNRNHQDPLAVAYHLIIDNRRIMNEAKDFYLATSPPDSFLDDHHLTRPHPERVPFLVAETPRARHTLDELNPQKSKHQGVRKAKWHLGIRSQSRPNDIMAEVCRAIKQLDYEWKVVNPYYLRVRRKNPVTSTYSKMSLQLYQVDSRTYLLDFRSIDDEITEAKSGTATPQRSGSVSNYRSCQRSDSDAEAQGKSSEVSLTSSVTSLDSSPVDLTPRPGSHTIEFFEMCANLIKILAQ
T2 sequence (Q9Y478 2-270 partner limits assumed): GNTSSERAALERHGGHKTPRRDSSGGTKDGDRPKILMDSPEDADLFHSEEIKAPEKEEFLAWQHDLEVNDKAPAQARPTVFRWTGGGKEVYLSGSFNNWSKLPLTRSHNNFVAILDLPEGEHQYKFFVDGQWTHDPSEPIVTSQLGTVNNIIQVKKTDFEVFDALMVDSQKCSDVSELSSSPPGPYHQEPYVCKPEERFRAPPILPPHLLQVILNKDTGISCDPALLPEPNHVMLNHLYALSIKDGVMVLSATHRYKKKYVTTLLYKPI
ALK tyrosine kinase receptor (Homo sapiens), sequence (Q9UM73 19-1620 limits assumed): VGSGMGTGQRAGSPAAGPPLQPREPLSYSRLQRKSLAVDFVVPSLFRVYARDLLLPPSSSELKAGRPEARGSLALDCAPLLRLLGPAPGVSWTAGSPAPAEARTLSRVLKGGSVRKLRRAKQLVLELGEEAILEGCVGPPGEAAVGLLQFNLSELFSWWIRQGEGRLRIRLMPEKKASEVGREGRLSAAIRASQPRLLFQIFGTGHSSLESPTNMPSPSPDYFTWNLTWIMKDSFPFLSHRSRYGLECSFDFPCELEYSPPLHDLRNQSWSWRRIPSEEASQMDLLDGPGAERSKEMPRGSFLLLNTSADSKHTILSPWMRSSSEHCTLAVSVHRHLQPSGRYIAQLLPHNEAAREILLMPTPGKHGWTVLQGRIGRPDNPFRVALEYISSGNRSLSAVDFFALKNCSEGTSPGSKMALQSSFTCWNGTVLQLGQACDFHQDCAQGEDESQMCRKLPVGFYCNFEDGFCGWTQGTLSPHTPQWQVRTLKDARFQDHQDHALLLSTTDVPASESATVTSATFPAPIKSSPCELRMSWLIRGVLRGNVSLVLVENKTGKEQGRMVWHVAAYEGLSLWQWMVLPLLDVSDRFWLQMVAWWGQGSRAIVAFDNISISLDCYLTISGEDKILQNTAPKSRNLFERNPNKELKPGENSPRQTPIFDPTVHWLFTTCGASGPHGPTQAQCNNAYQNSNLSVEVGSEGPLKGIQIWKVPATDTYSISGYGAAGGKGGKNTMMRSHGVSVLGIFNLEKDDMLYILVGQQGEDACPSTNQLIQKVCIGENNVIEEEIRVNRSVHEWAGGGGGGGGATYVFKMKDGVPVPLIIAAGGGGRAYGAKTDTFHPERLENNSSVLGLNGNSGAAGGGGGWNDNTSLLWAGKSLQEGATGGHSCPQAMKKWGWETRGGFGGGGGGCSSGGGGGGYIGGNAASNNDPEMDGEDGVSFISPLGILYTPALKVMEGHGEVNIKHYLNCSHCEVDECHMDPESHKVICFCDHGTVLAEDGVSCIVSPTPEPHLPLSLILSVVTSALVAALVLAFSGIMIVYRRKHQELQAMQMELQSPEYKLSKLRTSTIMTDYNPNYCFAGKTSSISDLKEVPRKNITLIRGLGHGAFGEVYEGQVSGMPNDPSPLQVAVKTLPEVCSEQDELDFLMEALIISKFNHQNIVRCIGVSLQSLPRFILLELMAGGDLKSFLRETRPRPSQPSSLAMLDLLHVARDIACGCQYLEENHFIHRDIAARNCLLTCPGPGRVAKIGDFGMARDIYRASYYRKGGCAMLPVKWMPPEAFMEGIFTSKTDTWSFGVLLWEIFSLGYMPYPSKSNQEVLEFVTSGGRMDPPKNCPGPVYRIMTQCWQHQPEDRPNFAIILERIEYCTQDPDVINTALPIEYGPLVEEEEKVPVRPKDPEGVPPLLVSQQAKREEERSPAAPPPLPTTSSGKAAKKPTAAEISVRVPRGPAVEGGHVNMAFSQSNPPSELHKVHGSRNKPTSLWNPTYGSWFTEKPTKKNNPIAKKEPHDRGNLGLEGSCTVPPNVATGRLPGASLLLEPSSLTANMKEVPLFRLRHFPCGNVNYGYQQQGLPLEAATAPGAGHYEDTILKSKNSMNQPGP

As for `Ic1cccc(CSc2nnc(-c3ccncc3)o2)c1`, the residual activity in assay [1] is 68%; in [2], 98%; in assay [3], 105%; in [4] it was 35%; in assay [5], 25%; in assay [6] it was 45%. The residual activity was found to be 32% in assay [7]; 105% in [8]; 60% in assay [9]; 80% in assay [10]; 104% in assay [11]; 97% in assay [12]. The residual activity in assay [13] was determined as 99%; in assay [14], 97%; in [15], 56%; in [16], 44%; in assay [17] it was 99%; in assay [18], 79%. Further, the figures for the residual activity in [19] and in [20] were 92% and 74%, respectively.

Consider `N#C/C(=C(\N)Sc1ccc(N)cc1)c1ccccc1C(F)(F)F`, for which the residual activity in assay [1] stood at 65%; in assay [2], 108%; in assay [3], 111%; in assay [4], 75%; in assay [5] it was 57%; in [6], 77%. The residual activity in assay [7] came to 62%; in assay [8], 106%; in assay [9], 62%; in [10], 106%; in [11] it was 112%; in assay [12], 113%. For the same compound, the residual activity in [13] stood at 98%; in [14], 102%; in [15], 98%; in assay [16], 87%; in assay [17], 79%; in [18], 80%. For the same compound, the residual activity in assay [19] came to 96%; in [20], 86%.

For the compound `COc1ccc(CNc2nc(N(CCO)CCO)nc3c2ncn3C(C)C)cc1`, the residual activity in assay [1] amounted to 61%; in [2] it was 97%; in assay [3], 118%; in [4], 97%; in assay [5], 80%; in assay [6], 86%. For the same compound, the residual activity in assay [7] is 88%; in [8], 107%; in [9], 77%; in [10], 95%; in assay [11] it was 101%; in assay [12] it was 102%. The residual activity amounted to 93% in assay [13]; 100% in [14]; 100% in assay [15]; 100% in [16]; 93% in assay [17]; 85% in [18]. For the same compound, the residual activity was found to be 72% in [19] and 69% in assay [20].
